Experiments:
Assay in all cases: growth AUC relative to DMSO control (median of replicates) (fraction); higher = more growth (less inhibition), active = hit call of the paper
Details in all cases: 20 µM; 24 h;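 active = AUC reduced over 20% with Padj below 0.05 in at least 2 of 3 replicates; inactive = otherwise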
Coprococcus comes = test system: Coprococcus comes
Outline: (§1)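 In round-bottom 96-well plates sealed with pierced gas-permeable seals, gut bacterial monocultures in mGAM were grown anaerobically at 37 °C from OD600 0.05 with 20 µM compound (1% DMSO). OD600 readings were taken hourly for 24 h, and the minimum OD was set to 0. Area under the growth curve was then normalised to the plate median of solvent-only wells, or to row and column medians on the industrial chemical plate. The value given is the median of three biological replicates grown on separate days.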

Escherichia coli ED1a = test system: Escherichia coli ED1a
Outline: as §1

Escherichia coli IAI1 = test system: Escherichia coli IAI1
Outline: as §1

Eubacterium rectale = test system: Eubacterium rectale
Outline: as §1

[1] = test system: Fusobacterium nucleatum subsp. animalis
Outline: as §1

Lactobacillus gasseri = test system: Lactobacillus gasseri
Outline: as §1

Lactobacillus paracasei = test system: Lactobacillus paracasei
Outline: as §1

Odoribacter splanchnicus = test system: Odoribacter splanchnicus
Outline: as §1

[2] = test system: Parabacteroides distasonis
Outline: as §1

Parabacteroides merdae = test system: Parabacteroides merdae
Outline: as §1

Roseburia intestinalis = test system: Roseburia intestinalis
Outline: as §1

Streptococcus salivarius = test system: Streptococcus salivarius
Outline: as §1

Measured: growth AUC

COCC(=O)N(c1c(C)cccc1C)[C@H](C)C(=O)OC
inactive: Coprococcus comes 1.04 | Escherichia coli ED1a 1.02 | Escherichia coli IAI1 1.05 | Eubacterium rectale 1.01 | [1] 1.02 | Lactobacillus gasseri 0.957 | Lactobacillus paracasei 1 | Odoribacter splanchnicus 1.03 | [2] 1.05 | Parabacteroides merdae 1.05 | Roseburia intestinalis 0.966 | Streptococcus salivarius 1.02

CCOP(=S)(OCC)Oc1ccc(S(C)=O)cc1 (stereo unspecified)
inactive: Coprococcus comes 1 | Escherichia coli ED1a 1 | Escherichia coli IAI1 1.01 | Eubacterium rectale 0.878 | [1] 0.998 | Lactobacillus gasseri 1.07 | Lactobacillus paracasei 1 | Odoribacter splanchnicus 0.977 | [2] 1 | Parabacteroides merdae 1 | Roseburia intestinalis 1.02 | Streptococcus salivarius 1.03

N#Cc1nn(-c2c(Cl)cc(C(F)(F)F)cc2Cl)c(N)c1S(=O)C(F)(F)F (stereo unspecified)
inactive: Coprococcus comes 1 | Escherichia coli ED1a 1.01 | Escherichia coli IAI1 0.981 | Eubacterium rectale 0.951 | [1] 0.974 | Lactobacillus gasseri 0.811 | Lactobacillus paracasei 0.98 | Odoribacter splanchnicus 0.93 | Parabacteroides merdae 0.87 | Roseburia intestinalis 0.914 | Streptococcus salivarius 0.811
active: [2] 0.714

Cc1nnc(-c2ccccc2)c(=O)n1N
inactive: Coprococcus comes 1 | Escherichia coli ED1a 1 | Escherichia coli IAI1 0.995 | Eubacterium rectale 0.993 | [1] 0.998 | Lactobacillus gasseri 0.931 | Lactobacillus paracasei 0.972 | Odoribacter splanchnicus 1.06 | [2] 1 | Parabacteroides merdae 1.02 | Roseburia intestinalis 0.97 | Streptococcus salivarius 1.06

CCN(Cc1ccc(Cl)nc1)/C(=C/[N+](=O)[O-])NC
inactive: Coprococcus comes 0.959 | Escherichia coli ED1a 1.04 | Escherichia coli IAI1 0.987 | Eubacterium rectale 0.948 | [1] 0.928 | Lactobacillus gasseri 0.966 | Lactobacillus paracasei 0.992 | Odoribacter splanchnicus 0.95 | [2] 1.04 | Parabacteroides merdae 0.989 | Roseburia intestinalis 1 | Streptococcus salivarius 1

CCCSP(=O)(OCC)Oc1ccc(Br)cc1Cl (stereo unspecified)
inactive: Coprococcus comes 1.01 | Escherichia coli ED1a 1.01 | Escherichia coli IAI1 1.04 | Eubacterium rectale 0.993 | [1] 1.11 | Lactobacillus gasseri 0.976 | Lactobacillus paracasei 1.1 | Odoribacter splanchnicus 1.04 | [2] 0.871 | Parabacteroides merdae 0.994 | Roseburia intestinalis 1.01 | Streptococcus salivarius 1.01

Oc1ccc(Cl)c(Cl)c1Cl
inactive: Coprococcus comes 1.02 | Escherichia coli ED1a 1.01 | Escherichia coli IAI1 0.971 | Eubacterium rectale 1.06 | [1] 1.09 | Lactobacillus gasseri 1.12 | Lactobacillus paracasei 1.01 | Odoribacter splanchnicus 0.978 | [2] 0.971 | Parabacteroides merdae 1.06 | Roseburia intestinalis 1.05 | Streptococcus salivarius 0.96

N#Cc1c[nH]cc1-c1cccc(Cl)c1Cl
inactive: Coprococcus comes 0.948 | Escherichia coli ED1a 1.01 | Escherichia coli IAI1 0.981 | Eubacterium rectale 1.06 | [1] 0.797 | Lactobacillus gasseri 1.06 | Lactobacillus paracasei 1.07 | Odoribacter splanchnicus 0.732 | [2] 0.804 | Parabacteroides merdae 0.941 | Roseburia intestinalis 1.14 | Streptococcus salivarius 0.929

CCCC(Cn1cncn1)c1ccc(Cl)cc1Cl (stereo unspecified)
inactive: Coprococcus comes 0.919 | Escherichia coli ED1a 0.997 | Escherichia coli IAI1 1.03 | [1] 1.05 | Lactobacillus gasseri 1.05 | Lactobacillus paracasei 0.987 | Odoribacter splanchnicus 0.962 | [2] 0.991 | Parabacteroides merdae 0.969 | Roseburia intestinalis 1.02 | Streptococcus salivarius 0.915
active: Eubacterium rectale 0.73

C/C(=N\NC(=O)Nc1cc(F)cc(F)c1)c1ncccc1C(=O)[O-].[Na+]
inactive: Coprococcus comes 1.01 | Escherichia coli ED1a 0.973 | Escherichia coli IAI1 0.995 | Eubacterium rectale 1.12 | [1] 1.09 | Lactobacillus gasseri 0.796 | Lactobacillus paracasei 0.975 | Odoribacter splanchnicus 1.07 | [2] 0.875 | Parabacteroides merdae 1.01 | Roseburia intestinalis 1.06 | Streptococcus salivarius 0.988

CCOCCN(C(=O)CCl)C(=C(C)C)c1ccccc1
inactive: Coprococcus comes 0.999 | Escherichia coli ED1a 0.98 | Escherichia coli IAI1 0.976 | Eubacterium rectale 0.982 | [1] 0.986 | Lactobacillus gasseri 0.935 | Lactobacillus paracasei 1.01 | Odoribacter splanchnicus 0.978 | [2] 0.955 | Parabacteroides merdae 1 | Roseburia intestinalis 1.03 | Streptococcus salivarius 0.993

CCNP(=S)(OC)O/C(C)=C/C(=O)OC(C)C (stereo unspecified)
inactive: Coprococcus comes 0.987 | Escherichia coli ED1a 1 | Escherichia coli IAI1 0.951 | Eubacterium rectale 1.13 | [1] 0.981 | Lactobacillus gasseri 0.968 | Lactobacillus paracasei 0.994 | Odoribacter splanchnicus 0.956 | [2] 0.991 | Parabacteroides merdae 0.963 | Roseburia intestinalis 1.05 | Streptococcus salivarius 0.99

C=CCC1=C(C)C(OC(=O)[C@@H]2[C@@H](C=C(C)C)C2(C)C)CC1=O (stereo partly specified)
inactive: Coprococcus comes 1.03 | Escherichia coli ED1a 1.01 | Escherichia coli IAI1 0.988 | Eubacterium rectale 0.919 | [1] 1 | Lactobacillus gasseri 0.962 | Lactobacillus paracasei 0.968 | Odoribacter splanchnicus 1.07 | [2] 0.9 | Parabacteroides merdae 0.999 | Roseburia intestinalis 1.05 | Streptococcus salivarius 1.01

CCCCc1c(C)nc(NCC)nc1OS(=O)(=O)N(C)C
active: [2] 0.598
inactive: Coprococcus comes 0.996 | Escherichia coli ED1a 0.987 | Escherichia coli IAI1 1.01 | Eubacterium rectale 1.16 | [1] 0.968 | Lactobacillus gasseri 0.931 | Lactobacillus paracasei 0.987 | Odoribacter splanchnicus 0.891 | Parabacteroides merdae 0.906 | Roseburia intestinalis 1.03 | Streptococcus salivarius 1.02

[CH3][Hg][Cl]
active: Odoribacter splanchnicus 0.684
inactive: Coprococcus comes 0.816 | Escherichia coli ED1a 1.04 | Escherichia coli IAI1 1.06 | Eubacterium rectale 0.872 | [1] 0.956 | Lactobacillus gasseri 0.99 | Lactobacillus paracasei 1.04 | [2] 0.918 | Parabacteroides merdae 0.892 | Roseburia intestinalis 1.05 | Streptococcus salivarius 0.848

Oc1ccc(C(c2ccc(O)cc2)(C(F)(F)F)C(F)(F)F)cc1
active: Eubacterium rectale 0.792 | [1] 0.595 | Odoribacter splanchnicus 0.0871 | [2] 0.0433 | Parabacteroides merdae 0.515 | Roseburia intestinalis 0.661
inactive: Coprococcus comes 1.06 | Escherichia coli ED1a 0.969 | Escherichia coli IAI1 1 | Lactobacillus gasseri 0.577 | Lactobacillus paracasei 0.727 | Streptococcus salivarius 0.85

COCCOC(=O)C(C#N)(C(=O)c1ccccc1C(F)(F)F)c1ccc(C(C)(C)C)cc1 (stereo unspecified)
inactive: Coprococcus comes 0.971 | Escherichia coli ED1a 0.953 | Escherichia coli IAI1 0.966 | Eubacterium rectale 1.05 | [1] 1.03 | Lactobacillus gasseri 0.839 | Lactobacillus paracasei 0.908 | Odoribacter splanchnicus 1 | [2] 0.723 | Parabacteroides merdae 0.946 | Roseburia intestinalis 1.02 | Streptococcus salivarius 0.917

CCCOc1nn(C(=O)[N-]S(=O)(=O)c2ccccc2C(=O)OC)c(=O)n1C.[Na+]
inactive: Coprococcus comes 0.988 | Escherichia coli ED1a 0.994 | Escherichia coli IAI1 1.02 | Eubacterium rectale 1.08 | [1] 1.12 | Lactobacillus gasseri 0.968 | Lactobacillus paracasei 0.977 | Odoribacter splanchnicus 1.1 | [2] 1.02 | Parabacteroides merdae 0.999 | Roseburia intestinalis 0.992 | Streptococcus salivarius 0.981

CO/N=C(/C1=NOCCO1)c1ccccc1Oc1ncnc(Oc2ccccc2Cl)c1F
active: [2] 0.678
inactive: Coprococcus comes 0.962 | Escherichia coli ED1a 0.967 | Escherichia coli IAI1 1.03 | Eubacterium rectale 0.963 | [1] 0.978 | Lactobacillus gasseri 0.992 | Lactobacillus paracasei 1 | Odoribacter splanchnicus 0.974 | Parabacteroides merdae 0.892 | Roseburia intestinalis 0.997 | Streptococcus salivarius 1.04

ClCC1C(CCl)C2(Cl)C(Cl)=C(Cl)C1(Cl)C2(Cl)Cl (stereo unspecified)
inactive: Coprococcus comes 0.945 | Escherichia coli ED1a 0.973 | Escherichia coli IAI1 1 | Eubacterium rectale 1.02 | [1] 1.08 | Lactobacillus gasseri 0.931 | Lactobacillus paracasei 0.974 | Odoribacter splanchnicus 1.06 | [2] 1.01 | Parabacteroides merdae 0.995 | Roseburia intestinalis 0.996 | Streptococcus salivarius 0.981

O=C1C(Cl)=C(Cl)C(=O)c2ccccc21
inactive: Coprococcus comes 1.05 | Escherichia coli ED1a 1.02 | Escherichia coli IAI1 0.973 | Eubacterium rectale 1.34 | [1] 1.02 | Lactobacillus gasseri 0.929 | Lactobacillus paracasei 0.941 | Odoribacter splanchnicus 0.797 | [2] 0.938 | Parabacteroides merdae 0.967 | Roseburia intestinalis 1.13 | Streptococcus salivarius 0.955

CS(=O)(=O)c1cc(C(F)(F)F)ccc1C(=O)c1cnoc1C1CC1
inactive: Coprococcus comes 1.02 | Escherichia coli ED1a 1.01 | Escherichia coli IAI1 1.01 | Eubacterium rectale 1.04 | [1] 0.93 | Lactobacillus gasseri 1.04 | Lactobacillus paracasei 0.826 | Odoribacter splanchnicus 1.1 | [2] 1.05 | Parabacteroides merdae 1.02 | Roseburia intestinalis 1.03 | Streptococcus salivarius 1.01

COP(=S)(NC(C)C)Oc1ccc(C)cc1[N+](=O)[O-] (stereo unspecified)
inactive: Coprococcus comes 1.03 | Escherichia coli ED1a 0.997 | Escherichia coli IAI1 0.996 | Eubacterium rectale 0.933 | [1] 1.06 | Lactobacillus gasseri 1.03 | Lactobacillus paracasei 1.06 | Odoribacter splanchnicus 0.998 | [2] 0.972 | Parabacteroides merdae 0.973 | Roseburia intestinalis 1.01 | Streptococcus salivarius 1.02
